From PubChem BioAssay
Hits are enriched below; roughly 19% of the tested compounds scored in any of these assays.
TDP1 inh: inhibitors of human tyrosyl-DNA phosphodiesterase TDP1; Q9NUW8; recombinant TDP1, AlphaScreen DNA substrate cleavage; Potency, µM (series often up to 130 µM), for the others: at the highest dose activity change, negative = inhibition, hits mostly inhibitors; 350,000 compounds, 0.28% hits; AID 485290; note: potency is the fitted concentration of half-maximal effect; % is set by controls: 0 for no effect and ±100 for the full control effect; nearly all actives have a fitted effect of over 40% in size
Target sequence (Q9NUW8 whole entry, looked up): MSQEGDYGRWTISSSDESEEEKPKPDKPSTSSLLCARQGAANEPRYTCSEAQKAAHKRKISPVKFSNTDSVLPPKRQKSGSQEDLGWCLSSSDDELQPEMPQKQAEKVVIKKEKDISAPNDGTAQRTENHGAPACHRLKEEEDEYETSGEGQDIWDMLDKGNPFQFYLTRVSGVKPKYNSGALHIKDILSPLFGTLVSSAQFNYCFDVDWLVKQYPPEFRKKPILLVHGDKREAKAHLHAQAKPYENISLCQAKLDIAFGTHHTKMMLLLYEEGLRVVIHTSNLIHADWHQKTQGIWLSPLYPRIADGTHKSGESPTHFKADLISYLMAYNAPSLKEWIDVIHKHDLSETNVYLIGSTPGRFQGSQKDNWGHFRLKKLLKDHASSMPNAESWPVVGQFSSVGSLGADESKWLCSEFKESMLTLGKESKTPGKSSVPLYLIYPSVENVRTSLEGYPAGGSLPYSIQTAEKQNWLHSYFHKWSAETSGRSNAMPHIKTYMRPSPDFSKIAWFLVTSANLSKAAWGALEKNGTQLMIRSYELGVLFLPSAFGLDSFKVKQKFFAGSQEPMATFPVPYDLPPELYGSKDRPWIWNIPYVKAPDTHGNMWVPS
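Here, a 5' biotin and 3' phosphotyrosine-FITC DNA oligonucleotide reports Tdp1 activity: intact substrate bridges AlphaScreen beads, while cleavage leaves a 3' phosphate and drops signal. All incubations at room temperature.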
DT40 TDP1 no CPT: qHTS for Inhibitors of human tyrosyl-DNA phosphodiesterase 1 (TDP1): qHTS in cells in absence of CPT; DT40 Tdp1-/- hTDP1 cells, no CPT, ATP luminescence, 48 h; Potency, µM (series often up to 46.2 µM), for inactives: top-dose activity change, negative = growth inhibition, actives largely listed as inhibitors; 420,000 compounds, 15% hits; AID 686978, 2013; note: potency is the fitted concentration of half-maximal effect; % is set by controls: 0 for no effect and ±100 for the full control effect; nearly all actives have a fitted effect of over 55% in size
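Stably hTDP1-transfected Tdp1-null chicken DT40 cells were treated with library compounds minus camptothecin and grown for at least 48 hr at 37 °C, after which cellular ATP was quantified by luminescence.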
IL-1B inflam inh: inhibitors of inflammasome signaling (IL-1 beta secretion); THP-1 LPS/ATP IL-1B secretion, AlphaLISA, 16 h; stronger effect = lower value; 360,000 compounds, 4.7% hits; activity change, % at 57.5 µM; AID 743279; in the data active = activity change below about -50%; inconclusive = mostly about -30% to -49%; note: % is set by controls: 0 for no effect and ±100 for the full control effect
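THP-1 cells pretreated 1 hr with compounds (up to 57.5 uM final), then stimulated with LPS (250 ng/mL final) plus ATP (1.25 mM final); secreted IL-1B measured by AlphaLISA after 16 hr, decreased signal indicating inhibition.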
TGFb SMAD3 inh: TGF-b pathway inhibition | HepG2 CAGA-GFP TGF-b/SMAD3 reporter, GFP fluorescence, 18 h; TGF-beta stimulated, 500 pg/mL final | Potency, µM (top dose mostly 46.1 µM), inactives show at the highest dose activity, negative = inhibition, hits mostly inhibitors | 410,000 compounds, 1.2% hits | AID 588855; note: potency is the fitted concentration of half-maximal effect; % is set by controls: 0 for no effect and ±100 for the full control effect; nearly all actives have a fitted effect of over 65% in size
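Inhibition was scored as loss of TGF-beta-induced (500 pg/mL final, 18 hours, 37 degrees C) GFP in HEPG2 cells carrying a CAGA-GFP reporter, in DMEM with 1% FBS. Well GFP was summed per cell; Activity was normalised to unstimulated and stimulated DMSO wells, then concentration-response fitting.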
TDP1 cell CPT: growth inhibition of DT40 Tdp1-/-;hTDP1 cells with camptothecin (screen for TDP1 inhibitors). chicken DT40 Tdp1-/-;hTDP1 cells + 20 nM CPT, ATP luminescence, 48 h. Potency, µM (titrated, usually from 46.2 µM), without a hit: top-dose activity change, negative = growth inhibition, hits mostly inhibitors. 420,000 compounds, 12% hits; note: potency is the fitted concentration of half-maximal effect; % is set by controls: 0 for no effect and ±100 for the full control effect; nearly all actives have a fitted effect of over 55% in size
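Cell growth measured by CellTiter-Glo luminescence after a minimum 48 h, 37 C compound exposure with 20 nM CPT in Tdp1-knockout DT40 cells stably expressing hTDP1, seeded 400/well; qHTS titration format.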
HepG2 tox: kills HepG2 cells in TGF-b inhibitor counter-screen. HepG2 CAGA-GFP viability, ATP luminescence, 18 h. Potency, µM (doses to about 46.1 µM), inactives show at the highest dose activity change, negative = cytotoxicity, usual class: cytotoxic. 410,000 compounds, 0.76% hits. AID 588856; note: potency is the fitted concentration of half-maximal effect
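HepG2 CAGA-GFP cells (1000/well, DMEM with 1% FBS) received compound, then TGF-beta at 500 pg/mL final, and were incubated 18 hours at 37 degrees C. Viability was read by CellTiter-Glo luminescence. Media-only wells were set as complete cell-killing and DMSO as no toxicity.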
Numbers without * were called inactive; i = inactive; ? = inconclusive; · = no result given; [ ] = dose if it differs, or a comment. Unless noted, calls come from the whole dose curve; as a rule, active = well fitted curve in the direction sought with a large enough effect; inconclusive = small, poorly fitted or top-dose-only effect, or another doubt; inactive = no such curve, though single readings can be large; an effect the other way counts as inactive or inconclusive.

SMILES	TDP1 inh	DT40 TDP1 no CPT	IL-1B inflam inh	TGFb SMAD3 inh	TDP1 cell CPT	HepG2 tox
COc1ccccc1CNc1ccc(-c2nc(-c3ccccn3)no2)cc1[N+](=O)[O-]	9%	?	·	21%	-18%	-6%
CCc1ccc(NC(=O)CN2CCCN(Cc3cccc(Cl)c3)S2(=O)=O)cc1	0%	-21%	·	0%	?	-20%
COc1ccc2[nH]cc(CCNc3cc(-c4cccnc4)ncn3)c2c1	·	-25%	·	·	?	·
COc1ccc(-c2nn(-c3ccccc3)cc2C(=O)Nc2ccc(C(=O)O)cc2)cc1	4%	?	-26	-15%	2%	-45%
Cc1cc(OC(C)C)nc(NCc2ccccc2)n1	1%	13µM*	4	10%	?	-30%
N#CC1=C(N)NC(SCC(=O)Nc2ccccc2)=C(C#N)C12CCCCC2	2%	23µM*	0	-6%	?	-36%
CCN(CC(=O)Nc1ccccc1C(=O)OC)S(=O)(=O)c1ccccc1	4%	?	22	0%	23µM*	4%
O=C(C(=O)N1CCN(c2ccc([N+](=O)[O-])cc2)CC1)c1cn(CC(=O)N2CCOCC2)c2ccccc12	5%	?	i	2%	?	0%
Cc1ccc(N2CCN(C(=O)NC3CCCCC3)CC2)c(C)c1	·	?	-11	9%	?	-2%
CCOc1ccc(Sc2cc(C(=O)NC(C)CC)c3ccccc3n2)cc1 (stereo unspecified)	8%	-15%	·	-4%	-15%	4%
COc1ccc(OCC(=O)NCCS(=O)(=O)N2CCN(c3cccc(Cl)c3)CC2)cc1	4%	?	·	0%	?	-25%
CCOc1ccc(S(=O)(=O)N2CCN(C(=O)c3ccco3)CC2)cc1	7%	-19%	14	-14%	-1%	1%
Cc1onc(-c2c(Cl)cccc2Cl)c1C(=O)c1ccccc1	-3%	21µM*	22	-14%	23µM*	-22%
COc1ccccc1CCn1c(=O)c(C)nc2cncnc21	·	?	·	·	2%	·
COC(=O)C(C)N1C(=O)S/C(=C/c2cc(C)n(C(C)C)c2C)C1=O (stereo unspecified)	10%	?	-12	-17%	16µM*	-29%
CCN(CC)c1ccc(NC(=O)CN2C(=O)CSc3ncccc32)c(C)c1	1%	7.3µM*	11	?	5.2µM*	-8%
CCCSc1nc(-c2ccccc2)[nH]c1S(=O)(=O)c1ccc(C)cc1	-1%	18µM*	·	?	?	-38%
NC[C@H]1O[C@@H](n2ccc(N)nc2=O)[C@H](O)[C@@H]1O	·	?	21	-12%	?	-32%
COc1ccc(OC)c(NC(=O)Nc2nc(C(N)C(C)C)cs2)c1 (stereo unspecified)	·	?	-63*	7%	?	-48%
CCc1ccc(OC(=O)c2sc3ncn(Cc4cccc(F)c4)c(=O)c3c2C)cc1	-5%	-12%	·	?	-10%	14%
O=C(CCl)Nc1cn(-c2ccccc2)nc1-c1ccccc1	-5%	3.7µM*	-97*	?	2.9µM*	22µM*
CCc1cc2ccc(C)cc2nc1SCC(=O)Nc1c[nH]c(=O)[nH]c1=O	-5%	?	-27	1%	-14%	-12%
CCCCN(C)CCCNC(=O)Cn1ncc2c3ccccc3n(Cc3cccc(Cl)c3)c2c1=O	0%	?	·	1%	?	-1%
NS(=O)(=O)c1ccc(NC(=O)c2nc(S(=O)(=O)Cc3ccccc3F)ncc2Cl)cc1	·	7.1µM*	·	?	10µM*	-41%
Cn1cccc1/C=C1\SC(=Nc2cccc(O)c2)NC1=O	10%	21µM*	30	?	21µM*	-12%
